# Screening data: PubChem, National Center for Advancing Translational Sciences (NCATS)
# This is a sample that favours compounds with a hit; in the whole collection about 1.4% have one here.
# Vaccinia Venus: qHTS for Stage-Specific Inhibitors of Vaccinia Orthopoxvirus: Venus Reporter Primary qHTS. 330,000 tested, 0.46% active. Potency, µM (doses to about 36.5 µM), inactives show at the top dose activity change, negative = inhibition, usual class: inhibitors. Vaccinia virus Venus reporter expression, fluorescence; calls by dose curve; tested in A549 cells; further: potency means the concentration at half of the fitted maximal effect; on the % scale 0 is the no-effect control and ±100 the full control effect; nearly all actives have a fitted effect of over 30% in size
# VACV mCherry inh: qHTS for Stage-Specific Inhibitors of Vaccinia Orthopoxvirus: mCherry Reporter Primary qHTS. Vaccinia virus mCherry reporter infection, fluorescence. Potency, µM (top dose mostly 36.5 µM), inactives show top-dose activity change, negative = inhibition, actives largely listed as inhibitors. 310,000 tested, 0.63% active. AID 720579, 2013; calls by dose curve; tested in A549 cells; further: potency means the concentration at half of the fitted maximal effect; on the % scale 0 is the no-effect control and ±100 the full control effect; nearly all actives have a fitted effect of over 35% in size
# AmpC inh no detg: qHTS Inhibitors of AmpC Beta-Lactamase (assay without detergent). P00811. AmpC nitrocefin hydrolysis, absorbance 480 nm, 0.0001% Triton. Potency, µM (top dose mostly 57.1 µM), for inactives: top-dose activity change, negative = inhibition, actives largely listed as inhibitors. 330,000 tested, 0.52% active. AID 485341, 2010;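 further: potency means the concentration at half of the fitted maximal effect; plate controls were no compound for no effect and no enzyme for full effect; nearly all actives have a fitted effect of over 20% in size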
# Target sequence (P00811 whole entry, looked up): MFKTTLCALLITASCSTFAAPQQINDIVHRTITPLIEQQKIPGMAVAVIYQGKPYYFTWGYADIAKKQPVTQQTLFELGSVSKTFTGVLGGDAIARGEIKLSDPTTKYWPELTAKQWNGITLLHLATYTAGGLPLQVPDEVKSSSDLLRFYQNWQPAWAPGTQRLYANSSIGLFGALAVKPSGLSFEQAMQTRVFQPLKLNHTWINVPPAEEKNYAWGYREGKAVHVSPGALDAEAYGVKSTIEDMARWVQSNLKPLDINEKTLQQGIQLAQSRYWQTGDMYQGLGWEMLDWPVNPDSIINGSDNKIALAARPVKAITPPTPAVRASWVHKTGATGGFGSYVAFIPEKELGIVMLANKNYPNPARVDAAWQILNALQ
#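 AmpC (5.3 nM in the dispensed reagent) in 20 mM phosphate pH 7.0 with 0.01% (detergent screen) or 0.0001% Triton X-100 was preincubated with compounds for 15 min at room temperature. Nitrocefin was then added from an 800 uM solution, and hydrolysis was followed at 480 nm.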
# AMA1 RON2 block: qHTS for Inhibitors of AMA1-RON; Towards Development of Antimalarial Drug Lead: Primary Screen; AID 720542, 2013; 360,000 tested, 0.2% active; Plasmodium falciparum AMA1 (3D7) - RON2 peptide interaction; AlphaScreen AMA1-biotinylated RON2 peptide binding; Potency, µM (top dose mostly 58.2 µM), for inactives: top-dose activity change, negative = inhibition, actives largely listed as inhibitors;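 further: potency means the concentration at half of the fitted maximal effect; 0% = vehicle wells and -100% = peptide control; nearly all actives have a fitted effect of over 45% in size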
#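 AMA1 (3D7) with his tag at 25 nM final met compounds first, then biotinylated RON2 peptide at 25 nM; detection used donor plus acceptor beads, 10 µg/mL apiece, read by AlphaScreen after 30 min at room temperature.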
# AmpC inh detg: qHTS Inhibitors of AmpC Beta-Lactamase (assay with detergent). AmpC hydrolysis of nitrocefin, absorbance 480 nm, 0.01% Triton. 370,000 tested, 0.041% active. Potency, µM (top dose mostly 114 µM), for inactives: at the highest dose activity change, negative = inhibition, usual class: inhibitors. AID 485294, 2010. P00811;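 further: potency means the concentration at half of the fitted maximal effect; 0% = no-compound wells and -100% = no-enzyme wells; nearly all actives have a fitted effect of over 25% in size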
#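 AmpC (5.3 nM in the dispensed reagent) in 20 mM phosphate pH 7.0 with 0.01% (detergent screen) or 0.0001% Triton X-100 was preincubated with compounds for 15 min at room temperature. Nitrocefin was then added from an 800 uM solution, and hydrolysis was followed at 480 nm.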
# SARS PLpro yeast-1: qHTS of Yeast-based Assay for SARS-CoV PLP; S. cerevisiae expressing SARS-CoV PLpro, growth rescue; Potency, µM (titrated, usually from 32.9 µM), without a hit: at the highest dose activity, positive = growth rescue, most hits filed as activators; 330,000 tested, 0.19% active; calls by dose curve; further: potency means the concentration at half of the fitted maximal effect; 0% is about no effect; nearly all actives have a fitted effect of over 55% in size
# SARS PLpro yeast-2: qHTS of Yeast-based Assay for SARS-CoV PLP: Hit Validation. calls only. yeast expressing SARS-CoV PLpro, growth phenotype rescue. shares compounds with SARS PLpro yeast-1. 1,000 tested, 19% active. AID 652038, 2013; call rule not given here
# The depositor's hits bear a star; i = inactive; ? = inconclusive; . = no result shown; + = active, no number; [ ] = another dose, or the depositor's remark. Unless noted, the call rests on the fitted dose curve; in most records, active means well fitted curve in the direction sought with a large enough effect; inconclusive means small, poorly fitted or top-dose-only effect, or another doubt; inactive means no such curve, though single readings can be large; an effect the other way counts as inactive or inconclusive.
SMILES,Vaccinia Venus,VACV mCherry inh,AmpC inh no detg,AMA1 RON2 block,AmpC inh detg,SARS PLpro yeast-1,SARS PLpro yeast-2
O=C(O)CSc1nnc(CSc2nc3ccccc3s2)n1-c1ccccc1,-11.5%,-0.8%,-12.6%,-6.9%,-0.5%,5.1%,.
CC(CC(=O)Nc1ccc(F)c([N+](=O)[O-])c1)c1ccccc1 (stereo not drawn),-16.2%,-6.4%,-20.6%,-8.0%,?,?,i
COc1ccc(C(NC(=O)c2cccnc2)c2cc(Cl)c3cccnc3c2O)cc1OC (stereo not drawn),?,-10.7%[1.46 µM],44.5%,34.3%,-1.7%,2.24µM*,i
COc1cccc(-n2c(SC)nnc2C2CCN(Cc3cccc(OC)c3O)CC2)c1,1.1%,-6.6%,.,.,.,.,.
Cc1ccc(CNC(=O)c2cc3c(=O)n(Cc4ccco4)ccc3nc2C)cc1,-4.9%,-5.2%,.,.,3.7%,.,.
Cc1ccc(-c2cc(C(F)(F)F)n3nc(C(=O)Nc4sc5c(c4C#N)CCC(C)C5)cc3n2)cc1 (stereo not drawn),-1.1%,-5.6%,.,.,-1.7%,.,.
O=C1/C(=C/c2ccc(C(=O)O)cc2)CCC/C1=C\c1ccc(C(=O)O)cc1,-2.5%,i,-1.3%,3.7%,1.4%,15.4%,.
COc1ccc(OC)c(CN2CCCC(c3nc(-c4ccncc4)ncc3-c3ccccc3C)C2)c1 (stereo not drawn),-6.8%,-4.4%,.,.,.,.,.
CCn1nc(C)c(/C=C/C(=O)Nc2ccc(C)cc2C)c1C,-20.1%,i,-39.6%,-3.2%,-5.9%,?,i
O=C(CN1CC(c2ccccc2)CC1=O)N/N=C/c1cc(Br)ccc1O (stereo not drawn),?,?,-15.7%,39.6%,-9.2%,10µM*,+
O=C(Nc1c(-c2ccccc2)nc2ccccn12)c1ccco1,.,.,-12.4%,3.8%,-9.5%,0.6%,.
COC(=O)[C@@H]1[C@@H](C(=O)OC)C2(c3ccccc3-c3ccccc32)N(c2ccc(Cl)cc2)N1C#N,?,?,61.4%,-9.6%,?,-20.4%,.
C#CCSc1nnc(CSc2nc3ccccc3s2)n1-c1ccccc1,.,.,-14.4%,0.8%,4.7%,?,?
CN1OC[C@@H]2CN(Cc3ccccc3)[C@H](c3ccc(N4CCCCC4)cc3)C[C@@H]21,-5.7%,1.3%,.,?,.,.,.
O=C1c2cc(CO)cc(O)c2C(=O)c2c(O[C@@H]3OC(CO)[C@@H](O)[C@@H](O)[C@@H]3O)cccc21 (stereo partly drawn),5.6%,5.0%,.,-10.1%,.,.,.
CC(Sc1n[nH]c(-c2ccccc2F)n1)C(=O)Nc1ccc(S(N)(=O)=O)cc1 (stereo not drawn),-3.6%,-6.3%,-46.8%,4.2%,-0.8%,?,i
CCCC(=O)NC(c1cccs1)c1cc([N+](=O)[O-])c2cccnc2c1O (stereo not drawn),-25.7%,?,-34.7%,-2.4%,?,.,i
O=C(NN=Cc1cc(Cl)ccc1[N+](=O)[O-])c1cccc2ccccc12,-8.4%,-7.3%,.,19.9%,.,.,.
Cc1cc(SCC(=O)N/N=C/c2ccc(O)cc2O)c(C)cc1Br,.,.,-36.9%,81.1%,1.6%,10µM*,i
Cc1ccc(Cl)cc1-n1ncc2c(Nc3cccc(C)c3C)ncnc21,-20.4%,-15.4%,.,.,2.4%,.,.
Cc1cc(Br)ccc1NC(=O)c1ccc(NS(=O)(=O)c2c(C)noc2C)cc1,9.2%,-7.3%,.,.,-2.8%,.,.
COc1cccc(/C=N/NC(=O)CSc2ccccc2C)c1O,?,?,-21.8%,92.8%,-7.6%,22.4µM*,+
Cc1cccc2sc(N(CCN(C)C)C(=O)/C=C/c3cccs3)nc12,?,-26.1%,27.0%,-12.8%,4.1%,-2.2%,.
CCS(=O)(=O)C1=NN2C(=N)/C(=C\c3ccc(OS(=O)(=O)c4ccccc4)cc3)C(=O)N=C2S1,.,.,-25.0%,83.2%,1.7%,22.7%,.
CCOC(=O)C(CC)Sc1ccc2nnc(-c3ccc(F)cc3)n2n1 (stereo not drawn),6.3%,-21.5%,.,.,.,.,.
SMILES,Vaccinia Venus,VACV mCherry inh,AmpC inh no detg,AMA1 RON2 block,AmpC inh detg,SARS PLpro yeast-1,SARS PLpro yeast-2
O=C(C[n+]1cccc2cccc(O)c21)c1ccc(Br)cc1,-2.6%,-12.6%,.,.,.,.,.
COCC(=O)Nc1cc(Cl)ccc1C,0.2%,-11.1%,-14.7%,0.7%,-4.7%,-1.7%,.
COc1ccc(/C=C/C(=O)NCc2cn(C)nc2C)cc1COc1ccc(Br)cc1,.,.,151.8%,-7.6%,-10.0%,?,i
Cc1c(CC(=O)N2CCCCC2)c(=O)oc2cc3occ(C(C)(C)C)c3cc12,-1.5%,-3.0%,.,.,-4.2%,.,.
O=C(CNC(=O)c1ccccc1)N/N=C/c1cc(Br)ccc1O,?,?,-39.5%,45.8%,0.0%,13.9%,.
COc1ccc2c(c1)c1c(c(=O)n(-c3ccccc3C)c(=O)n1CC(N)=O)n2C,1.3%,-8.9%,.,.,28.5%,.,.
Cc1cc(C(=O)N/N=C/c2cc(Cl)cc([N+](=O)[O-])c2O)c2ccccc2n1,-20.5%,-8.8%,-33.8%,?,?,2.24µM*,i
CCCOc1ccc(/C=N/Nc2cc(N3CCOCC3)ncn2)c(O)c1,.,.,32.0%,78.5%,-12.6%,5.01µM*,+
CCC(=NNC(=O)c1ccc2c(c1)nc(C)n2CC)c1cc(F)ccc1O,?,10µM*,70.6%,84.2%,.,10µM*,i
COc1ccc(CN2C[C@H](Sc3nc4ccccc4[nH]3)C[C@H]2C(=O)N(C)C)c2ccccc12,-1.4%,-16.9%,.,.,.,.,.
CCC1=NN2C(=N)/C(=C\c3cccn3-c3ccc(C)c(C)c3)C(=O)N=C2S1,-18.7%,i,-50.6%,-12.4%,?,-0.7%,.
COc1ccc2[nH]c(C)cc(=O)c2c1,-11.8%,.,6.2%,-2.1%,-15.8%,-0.1%,.
CC(C)[C@H](CO)N(Cc1cccc(F)c1)c1nc(Nc2cccc(Cl)c2)c2ncn(C(C)C)c2n1,-21.9%,i,-32.6%,-9.2%,-0.5%,1.6%,.
CC(C)C(=O)NC(c1ccccc1)c1cc([N+](=O)[O-])c2cccnc2c1O (stereo not drawn),?,?,-41.7%,?,?,?,i
COc1ccccc1CCc1nnc(CCC(=O)NCC(C)Oc2cccnc2)o1 (stereo not drawn),.,.,8.5%,-4.1%,2.5%,-0.1%,.
O=C(CSc1nc(-c2ccco2)cc(C(F)(F)F)n1)Nc1ccc2c(c1)OCO2,?,?,-35.7%,-9.3%,-7.1%,?,+
COc1ccccc1CCNC(=O)/C(=C/c1cccnc1)NC(=O)c1ccccc1,.,.,-23.1%,-0.2%,-13.4%,-24.9%,.
O=[N+]([O-])c1ccc(Oc2cccc3cccnc23)c([N+](=O)[O-])c1,-23.6%,?,-21.0%,-18.8%,?,.,i
